# Screens (PubChem BioAssay)
# HSV augment = increases HSV replication in cells | HSV replication augmentation in cells, fold increase | maximum fold increase | 220,000 compounds, 0.005% hits; in the data active = maximum fold increase above about 1.5; inconclusive = no clear call, values can overlap the other calls; tested in PC3 cells
# Efflux pump inh = antifungal efflux pump inhibition, Nile Red retention; S. cerevisiae Candida pump triplex; 330,000 compounds, 0.44% hits; AID 485275; inhibition, % at 10 µM;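 active = plate passing quality check with inhibition over a set limit, or well fluorescence over plate mean plus 4 SD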;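 also: Nile Red retained in pooled yeast measured as flow cytometry median fluorescence; 0% = buffer negative control and 100% = Enniatin B positive control; higher means more Nile Red kept so more efflux inhibition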
# NPR1 activator = GC-A (human) enzyme activation. P16066. HEK293 GC-A cells, cGMP TR-FRET, EC30 ANP; 0% at EC30 ANP, 100% saturating ANP. activation, % at 10 µM. 370,000 compounds, 0.14% hits. AID 1671463; in the data active = activation above about 40%
# GC-B act = GC-B (human) receptor activation. P20594. HEK293-GC-B cells, CNP EC30, cGMP TR-FRET; 0% at EC30 CNP, 100% saturating CNP. activation, % at 10 µM. 370,000 compounds, 0.11% hits. AID 1920062;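 active = activation at 10 µM reaching about 35% in either raw or pattern-adjusted values, limit read from the data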
# TAG inh = reduces triacylglycerol accumulation in H9c2 cells. Nile Red lipid (TAG) fluorescence; cells loaded with 200 µM oleic acid. inhibition, % at 12.5 µM. 230,000 compounds, 0.66% hits;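 active = pattern-corrected inhibition of lipid staining of at least 50% with the nuclear-stain viability signal not falling by more than 50%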;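 also: 0% = DMSO wells and 100% = triacsin C control wells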
# A1 inh = inhibitors of the anti-apoptotic protein A1, read as caspase activation; MEF A1-2A-BIM cells, Caspase-Glo 3/7 luminescence, 3 h; percent of clofoctol response, vehicle zero; caspase activation, % (test concentration not listed); 330,000 compounds, 0.066% hits;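 active = over half of replicate activation scores above 10%, or exactly half above 10 with the replicate mean above 10; inconclusive = replicate mean below 10 yet half the replicates above 10; inactive = over half of replicates below 10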
# Yeast cmpd fluor = counter-screen for efflux pump inhibitors: compound fluorescence. S. cerevisiae AD/pABC3, flow cytometry. 1,700 compounds, 4% hits. AID 588517. shares compounds with Efflux pump inh. fluorescence ratio to DMSO, % at 10 µM;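 active = fluorescence ratio to DMSO above its plate's cutoff, the plate mean ratio plus 5 SD, cut at about 210% in these data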;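 also: unstained yeast with no Nile Red so the signal is compound autofluorescence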
# CaMdr1 efflux inh = blocks the Candida albicans Mdr1 efflux pump in yeast. shares compounds with Efflux pump inh. inhibition, % at 10 µM. 1,700 compounds, 1% hits. S. cerevisiae AD/CaMDR1, Nile Red efflux, flow cytometry. AID 588518; in the data active = inhibition above about 26%;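 also: 0% = DMSO vehicle and 100% = reference inhibitor; higher means more Nile Red retained so more efflux inhibition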
# Cdr2 pump inh = inhibitors of Candida albicans Cdr2 efflux pump; shares compounds with Efflux pump inh; S. cerevisiae AD/CaCDR2, Nile Red retention, flow cytometry; Nile Red retention ratio vs DMSO, % at 10 µM; 1,700 compounds, 4% hits; AID 588520; in the data active = Nile Red retention ratio vs DMSO above about 190%;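 also: higher ratio means more blocking of Cdr2 efflux of the dye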
# Cdr1 pump inh = inhibitors of Candida albicans Cdr1 efflux pump | inhibition, % at 10 µM | S. cerevisiae AD/CaCDR1, Nile Red efflux, flow cytometry | 1,700 compounds, 1% hits | shares compounds with Efflux pump inh | AID 588522;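 active = inhibition above the screen-wide mean plus twice its standard deviation, cut at about 32% in these data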
# * marks the source's active call; other numbers are inactive results; i = inactive; ? = inconclusive; . = no result given; + = active, no number. This is a sample that favours compounds with a hit; in the whole collection about 1% have one here.
SMILES,HSV augment,Efflux pump inh,NPR1 activator,GC-B act,TAG inh,A1 inh,Yeast cmpd fluor,CaMdr1 efflux inh,Cdr2 pump inh,Cdr1 pump inh
Cc1ccc(-n2c(SCC(=O)Nc3ccccc3-c3ccccc3)nnc2-c2ccccn2)cc1,.,.,-6,-9,.,.,.,.,.,.
CCOC(=O)[C@]12CCCC=C1N(CCCOC)C(=O)[C@@H]2CC(=O)NCCc1ccccc1OC,.,.,0,4,.,.,.,.,.,.
COc1cccc(CNC(=O)Cc2ccc(-c3ccccc3)cc2)c1,.,0,5,-1,.,1,.,.,.,.
COc1ccc(N2CCN(CCCNC(=O)CCc3cccc(F)c3)CC2)cc1,.,.,3,4,.,.,.,.,.,.
Cc1nn(CC(=O)NCc2cccs2)c(=O)c2nn(-c3ccccc3)c(C)c12,.,6.2*,-2,-16,.,0,99,0,89,0
Cc1cccc(C(=O)N2CCC(=O)N(C(COCc3cccc(C(F)(F)F)c3)Cc3ccccc3)CC2)c1 (centres undefined),i,1.0*,-5,-7,7,-1,101,0,98,0
COc1cc(/C=C2\SC(=S)N(Nc3ncc(C(F)(F)F)cc3Cl)C2=O)ccc1O,?,0,-10,-9,-7,1,478*,0,97,0
CC(C)(C)OC(=O)NC(Cc1ccccc1)C1CC(C#N)C(=O)O1 (centres undefined),.,.,2,-6,.,.,.,.,.,.
CC1CCN(C(=O)c2ccc(S(=O)(=O)Cc3ccccc3F)c([N+](=O)[O-])c2)CC1,i,5.8*,1,-3,.,0,111,0,102,0
CC(=O)Nc1ccc(C(=O)N/N=C/c2ccc(F)cc2)cc1,i,0.6*,-5,-4,-18,0,95,0,103,0
Cc1cc(N2CCN(Cc3ccccc3)CC2)n2nc(C)nc2n1,.,.,-2,-4,.,.,.,.,.,.
CCn1c(=S)sc2c(=O)n(-c3ccccc3)c(SC)nc21,i,0,2,-4,.,1,.,.,.,.
N#CCCn1cc(/C=C(\C#N)c2nc3ccccc3s2)c(-c2ccc(F)cc2)n1,i,1,-1,62*,29,-1,82,0,100,0
O=C(NC(Cc1ccccc1)C(=O)O)c1ccc(S(=O)(=O)N2CCCCC2)cc1 (centres undefined),i,6.7*,3,-1,.,1,114,0,103,0
CCN1C(=O)[C@H]2[C@@H](c3ccc(-c4cccc(Cl)c4)c(OC)c3)N[C@@](Cc3ccccc3)(C(=O)OC)[C@H]2C1=O,.,0,-3,2,44,0,.,.,.,.
CCOc1cc(C2C3=C(CCCC3=O)Nc3nc(C(=O)OC)nn32)ccc1OC (centres undefined),i,1.4*,1,3,.,0,103,0,99,0
C=CCn1c(SCC#N)nc2ccccc2c1=O,i,0.6*,-4,-1,.,0,93,0,106,0
C/C=C(\C)C(=O)Nc1cccc(C2=NOC3(C2)C[C@@H](C(N)=O)N(C(=O)c2cc([N+](=O)[O-])cc([N+](=O)[O-])c2C)C3)c1 (some centres undefined),i,0,2,2,17,0,.,.,.,.
CN(C)C(=O)c1ccc(NC(=O)c2ccc(-c3ccc(Cl)cc3)o2)cc1,.,0.6*,12,8,-9,0,108,0,110,0
Cc1ccc(S(=O)(=O)Cn2nnnc2C(CC(C)C)N2CCN(c3ccccc3)CC2)cc1 (centres undefined),i,0.9*,5,0,-17,1,107,0,107,0
CSc1ccccc1NC(=O)Cn1c(-c2cscn2)nc2ccccc21,i,0,-6,4,.,0,.,.,.,.
COc1ccccc1/C=c1\sc2nc(-c3ccccc3OC)nn2c1=O,.,0,11,-11,.,.,100,0,106,0
COc1ccc(N2C(=O)CC(Sc3nnnn3-c3ccc(F)cc3)C2=O)cc1 (centres undefined),i,0,12,4,-10,1,.,.,.,.
CS(=O)(=O)Oc1ccc2c(c1)O/C(=C\c1cccc([N+](=O)[O-])c1)C2=O,.,0,3,-4,.,1,.,.,.,.
N#C/C(=C\c1ccc(OCc2ccccc2)cc1)C(=O)Nc1ccc(C(=O)O)cc1,.,0,2,-1,.,0,.,.,.,.
SMILES,HSV augment,Efflux pump inh,NPR1 activator,GC-B act,TAG inh,A1 inh,Yeast cmpd fluor,CaMdr1 efflux inh,Cdr2 pump inh,Cdr1 pump inh
Cc1ccccc1NC(=O)c1ccc(NC(=O)c2ccco2)cc1,i,0,-1,-2,.,-1,113,0,98,0
Fc1ccc(-c2cc(-c3nnc4sc(-c5ccco5)nn34)[nH]n2)cc1,.,.,5,1,.,.,.,.,.,.
COc1ccc2nc(NC(=O)c3ccoc3C)sc2c1,i,7.5*,11,-3,.,-10,120,0,120,0
CCCCC1C2=C(CCCC2=O)OC2=C1C(=O)CCC2,.,7.6*,2,0,.,1,94,0,91,0
O=C(OC12CCCN(C1)/C(=C/c1ccc(Cl)cc1)C2)c1ccco1 (centres undefined),.,.,-1,1,.,.,.,.,.,.
Cn1ccc(C(=O)Nc2sc3c(c2C#N)CCC3)n1,.,0,-1,2,.,0,106,-1,97,0
CCOC(=O)N1CCC2(CC1)NCCc1c2[nH]c2ccccc12,i,0.9*,2,1,3,0,97,0,97,0
CC[n+]1c(/C=C/c2ccc(N(C)C)cc2)ccc2ccccc21,i,11*,-39,-35,.,-2,+,16,121,9
COc1ccc(-n2c(COc3ccc(Cl)cc3)nnc2SCC(=O)c2ccc(-c3ccccc3)cc2)cc1,.,.,1,2,.,.,.,.,.,.
COc1ccccc1Nc1nc2nonc2nc1N1CCC(C)CC1,i,0,-2,-5,.,0,.,.,.,.
COCCCn1c(C(=O)N2CCOCC2)cc2c(=O)n3cccc(C)c3nc21,.,0,3,2,22,-1,.,.,.,.
C=CCn1c(=S)[nH]c2sccc2c1=O,i,0.8*,2,3,-2,2,95,0,98,0
CCOCCOC(=O)c1[nH]c2c(c1C)C(=O)CC(c1ccccc1)C2 (centres undefined),.,0,0,0,.,1,.,.,.,.
COc1cccc(N2CCN(CC(=O)NCc3ccc(F)cc3)CC2)c1,.,.,1,5,.,.,.,.,.,.
C[C@H]1/C=C/CC(=O)N[C@@H](c2ccccc2)[C@@H](C)/C=C/CC(=O)N[C@H]1c1ccccc1,.,.,-2,10,.,.,.,.,.,.
